# Results published in the supplement of paper PMC6522484.
# ± gives the standard deviation of the averaged measurements.
# Legend:
# [1] = tested on: DLD1; assay: cell viability (CellTiter-Glo) relative to plate median (fraction of plate median); higher = more viable cells; settings: 5 µM; treatment time 24 h; reporter: 7TFP
# Procedure, shortened: (§1)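 Library compounds were added at a final concentration of 5 µM for 24 h to colorectal cancer cells stably transduced with a lentiviral TCF/Wnt firefly luciferase reporter. Reported values are firefly luciferase or CellTiterGlo luminescence, normalised per well to the plate median. Each value averages two independent replicates.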
# [2] = tested on: HCT116; assay: as above; settings: 5 µM; treatment time 24 h; reporter: TCF4/Wnt
# Procedure, shortened: as §1
# [3] = tested on: SW480; assay: as above; settings: 5 µM; treatment time 24 h; reporter: 7TFP
# Procedure, shortened: as §1
# [4] = tested on: DLD1; assay: TCF/Wnt firefly luciferase reporter signal relative to plate median (fraction of plate median); higher = higher Wnt reporter signal; settings: 5 µM; treatment time 24 h; reporter: 7TFP
# Procedure, shortened: as §1
# [5] = tested on: SW480; assay: as above; settings: 5 µM; treatment time 24 h; reporter: 7TFP
# Procedure, shortened: as §1
SMILES,cell viability [1],cell viability [2],cell viability [3],TCF/Wnt firefly luciferase reporter signal [4],TCF/Wnt firefly luciferase reporter signal [5]
C=CC(C1=CC(=O)C=CC1=O)c1ccccc1 (stereo not given),0.965 ± 0.064,0.884 ± 0.098,0.943 ± 0.038,0.885 ± 0.022,0.984 ± 0.037
O=C(Cc1cccs1)N[C@@H]1C(=O)N2C(C(=O)[O-])=C(C[n+]3ccccc3)CS[C@H]12,0.979 ± 0.073,0.944 ± 0.057,1.01,0.9975 ± 0.0035,0.889 ± 0.0057
COc1cc2ccc(=O)oc2c(O)c1O,0.945 ± 0.077,0.908 ± 0.061,0.966 ± 0.062,1.04 ± 0.042,0.9995 ± 0.00071
CC(C)(C)CC(C)(C)c1ccc(OCCOCC[N+](C)(C)Cc2ccccc2)cc1,1.07 ± 0.028,0.99 ± 0.071,1.05 ± 0.021,0.983 ± 0.081,0.897 ± 0.017
CC1(C)CC[C@]2(C(=O)O)CC[C@]3(C)C(=CCC4[C@@]5(C)CC[C@@H](O)C(C)(C)C5CC[C@]43C)C2C1 (stereo not given in full),0.967 ± 0.032,1.11 ± 0.092,1.08 ± 0.014,0.955 ± 0.093,0.9805 ± 0.005
Cc1nc2ccccn2c(=O)c1CCN1CCC(C(=O)c2ccc(F)cc2)CC1,0.911 ± 0.15,1.03 ± 0.099,1.04 ± 0.057,1.01 ± 0.037,0.947 ± 0.017
CC(=O)O[C@@H]1CO[C@H]2O[C@H]3[C@@H](C(C=O)=C[C@H](O)[C@@H]4C5=C(C(C)C)CC[C@]5(C)CC[C@@]34C)[C@@]2(O)C1=O [Striatal B],1 ± 0.17,0.89 ± 0.16,1.05 ± 0.021,1 ± 0.16,1.025 ± 0.0071
Cc1cccc(C)c1NC(=O)C1CCCCN1C (stereo not given),1 ± 0.078,0.959 ± 0.1,0.971 ± 0.035,1.05 ± 0.035,1.04 ± 0.12
CN1[C@@H](CC(=O)c2ccccc2)CCC[C@H]1C[C@H](O)c1ccccc1,1.1 ± 0.13,0.987 ± 0.061,1.05 ± 0.021,0.998 ± 0.032,1.04 ± 0.098
CC(C(=O)O)c1cccc(Oc2ccccc2)c1 (stereo not given),0.968 ± 0.088,0.98 ± 0.0057,0.988 ± 0.06,1.04 ± 0.085,1.11 ± 0.042
CC(C)NCC(O)COc1cccc2ccccc12 (stereo not given),0.927 ± 0.16,0.997 ± 0.047,1.03 ± 0.044,1.01 ± 0.044,0.9935 ± 0.0092
NCCC(=O)N[C@@H](Cc1c[nH]cn1)C(=O)O,1.08 ± 0.064,1.04 ± 0.021,1.01 ± 0.016,1.24 ± 0.092,1.17 ± 0.11
C=C[C@H]1CN2CC[C@H]1C[C@H]2[C@H](O)c1ccnc2ccc(OC)cc12,1.11 ± 0.035,1.06 ± 0.021,1.07 ± 0.092,1.205 ± 0.0071,0.983 ± 0.11
COC(=O)C1=CO[C@@H](O[C@@H]2O[C@H](CO)[C@@H](O)[C@H](O)[C@H]2O)[C@H]2[C@@H]1C(=O)C[C@@H]2C,1.03 ± 0.067,0.992 ± 0.083,0.982 ± 0.026,1.08 ± 0.064,1.06 ± 0.021
OC(CCN1CCCCC1)(c1ccccc1)C1CCCCC1 (stereo not given),0.963 ± 0.03,0.932 ± 0.033,0.945 ± 0.052,0.855 ± 0.052,0.917 ± 0.018
